Screens from PubChem BioAssay.
Hits are enriched below; roughly 3.8% of the tested compounds scored in any of these assays.
Ub-GFP proteasome: proteasome inhibitors stabilizing ubiquitin-GFP reporter; Potency, µM (doses to about 45.9 µM), hits mostly activators; 67,000 tested, under 10 active; AID 526; Ubiquitin-GFP reporter cells, proteasome inhibition, GFP fluorescence; response scale: untreated = 0%, 10 µM MG-132 = 100%; active means well fitted activation curve with a large enough effect, not every such curve was filed as active; inconclusive means small, poorly fitted or top-dose-only effect, or another doubt; inactive means no such curve, though single readings can be large or run the other way
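Reporter cells (U2OS, ubiquitin-G76V-GFP fusion) are plated overnight, then treated 4 hr at 37 °C with compound titrations from 46 uM down to 2.9 nM. Activity is scaled against untreated cells and 10 uM MG-132.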
ERK AVP inh: inhibitors of vasopressin-stimulated ERK signaling pathway; AID 995; HEK293-V1b, vasopressin-stimulated pERK AlphaScreen; Potency, µM (titrated, usually from 57.5 µM), actives largely listed as inhibitors; 72,000 tested, 0.99% active; further: nearly all actives have a fitted effect of over 55% in size
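V1b-HEK293 cells; cpd 30 min 37C; 25 nM vasopressin 5 min; lyse 10 min; AlphaScreen beads 5 hr RT. Normalized to DMSO basal and 25 nM vasopressin; AC50 by Hill fit.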
HBB splice mod: hemoglobin beta splicing modulation; HBB splicing reporter cell assay, activation; EGFP reporter with mutant IVS2-654 intron; response scale: normalised to 500 nM splice-correcting PNA; Potency, µM (series often up to 46.1 µM), most hits filed as activators; 65,000 tested, 0.06% active; AID 925
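HeLa cells stably expressing EGFP interrupted by mutant beta-globin intron 2 (IVS2-654), 500/well in 2% FCS. Treated with compound for 2 days at 37C. Splicing correction scored as total well GFP intensity (488 nm excitation, 500-520 nm emission); 500 nM antisense PNA served as control.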
HEK293 cAMP ctrl: raises cAMP in parental HEK293 cells, TSHR agonist counter-screen; parental HEK293 CNG cAMP sensor, membrane potential fluorescence; Potency, µM (highest dose often 57.1 µM), most hits filed as activators; 73,000 tested, 2.5% active; AID 938; further: nearly all actives have a fitted effect of over 55% in size
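Counterscreen for endogenous-receptor signalling: CNG-channel HEK 293 cells report cAMP rise by membrane depolarization. After 60 min dye equilibration with 100 uM RO 20-1724, compounds incubated 30 min before bottom-read fluorescence at 590 nm.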
Epigenetic mod: epigenetic modulators derepressing GFP locus in mouse cells. mouse C127i GFP locus derepression, cytometry, 30 h. Potency, µM (doses to about 46.1 µM). 68,000 tested, 0.09% active. AID 597
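Read-out is the number of GFP-positive cells, scored as fluorescent objects 20 to 120 um wide, reflecting derepression of a silenced CMV-GFP reporter in murine C127i cells after 30 h compound exposure at 37 C.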
TSHR ag: activates the human thyroid stimulating hormone receptor. P16473. HEK293-CNG-TSHR cells (CNG channel as cAMP sensor), membrane potential dye, cAMP. Potency, µM (series often up to 57.1 µM), usual class: activators. 73,000 tested, 0.48% active. AID 926; active means well fitted activation curve with a large enough effect in the main read-out, with a control signal flat, not every such curve was filed as active; inconclusive means small, poorly fitted or top-dose-only effect, or a change in a side signal; inactive means no such curve, though single readings can be large or run the other way; reference of the percent scale not stated here;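 further: the control signal comes from parental cells without the receptor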
Target sequence (P16473 whole entry, looked up): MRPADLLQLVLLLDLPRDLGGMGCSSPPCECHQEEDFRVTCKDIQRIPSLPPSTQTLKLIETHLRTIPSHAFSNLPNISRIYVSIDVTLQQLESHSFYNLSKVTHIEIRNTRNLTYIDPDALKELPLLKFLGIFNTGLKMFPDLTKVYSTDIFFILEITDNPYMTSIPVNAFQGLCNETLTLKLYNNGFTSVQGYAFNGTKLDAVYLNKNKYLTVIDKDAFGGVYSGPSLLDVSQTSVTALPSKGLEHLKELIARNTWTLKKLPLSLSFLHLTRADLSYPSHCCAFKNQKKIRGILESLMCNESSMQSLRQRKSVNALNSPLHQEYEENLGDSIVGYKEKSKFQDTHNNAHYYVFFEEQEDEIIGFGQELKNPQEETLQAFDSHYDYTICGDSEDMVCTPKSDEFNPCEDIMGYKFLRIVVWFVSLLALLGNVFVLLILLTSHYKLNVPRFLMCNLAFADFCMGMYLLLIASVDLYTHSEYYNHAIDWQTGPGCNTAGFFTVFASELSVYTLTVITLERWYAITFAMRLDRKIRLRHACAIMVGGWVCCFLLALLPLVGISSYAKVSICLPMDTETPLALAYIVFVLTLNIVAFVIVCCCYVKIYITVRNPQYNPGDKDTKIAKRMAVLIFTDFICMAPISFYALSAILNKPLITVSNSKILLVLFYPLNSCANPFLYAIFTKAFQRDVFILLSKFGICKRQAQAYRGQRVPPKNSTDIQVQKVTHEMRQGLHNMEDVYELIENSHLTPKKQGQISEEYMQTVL
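cAMP rise detected as CNG-channel membrane depolarization by fluorescent dye (emission 590 nm), 30 min after compound, following 60 min dye loading containing 100 uM RO 20-1724 at room temperature. Cells: TSHR/CNG HEK 293, with parental CNG HEK 293 as control.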
Hits are given with their value; – = inactive; ? = inconclusive; · = not tested or not shown; [ ] = another dose, or the depositor's remark. Unless noted, the call rests on the fitted dose curve; in most records, active means well fitted curve in the direction sought with a large enough effect; inconclusive means small, poorly fitted or top-dose-only effect, or another doubt; inactive means no such curve, though single readings can be large; an effect the other way counts as inactive or inconclusive.

SMILES	Ub-GFP proteasome	ERK AVP inh	HBB splice mod	HEK293 cAMP ctrl	Epigenetic mod	TSHR ag
NC(Cc1cnc[nH]1)C(=O)Nc1ccc2ccccc2c1 (stereo not given)	·	–	·	·	·	·
O=C(Oc1ccccc1)N1CCC2(CC1)CCN(c1ccccc1)CC2	–	?	–	?	–[9.22 µM]	?
CCc1cc2cc(C(=O)N3CCN(Cc4ccccc4)CC3)sc2s1	–	?	–[9.22 µM]	32µM	–	?
Cc1cc2oc(=O)cc(CN3CCCCC3C)c2c(C)c1Cl (stereo not given)	–	–	–	25µM	–	?
Cc1ccc2cc(CN(Cc3ccco3)C(=O)C3CCCCC3)c(=O)[nH]c2c1C	–	–	·	20µM	–	?
CCCn1c(=O)c2ccccc2n2c(SCCOc3ccc(Cl)cc3)nnc12	–	–	–	25µM	–	?
Cc1cc2ncn(C3CC(=O)N(Cc4ccccc4)C3=O)c2cc1C (stereo not given)	–	32µM	–	–	–	–
COc1ccc(-c2oc3ccc(C)cc3c(=O)c2O)cc1OC	–	–	·	–	–[9.22 µM]	–
CC1(C)CCC=[N+]1[O-]	–	–	–	?	–	?
CC(C)COc1ccc(C(=O)N(Cc2ccco2)C2CCS(=O)(=O)C2)cc1 (stereo not given)	·	?	–[0.369 µM]	–	–	·
Nc1c(C(=O)NC2CC2)c2nc3ccccc3nc2n1-c1ccc2c(c1)OCO2	·	?	–[0.369 µM]	–	–	–
COCCn1c(=O)c(-c2cn(C)c3ccccc23)nc2cnc(Oc3ccc(OC)cc3)nc21	–	–	–	?	–[9.22 µM]	?
Cc1cc(C)nc(-n2nc(C)cc2Nc2ccccc2)n1	–	–	–	–	?	–
C=C(C)COc1ccc2c3c(c(=O)oc2c1OCC(=C)C)CCC3	–	–	–	25µM	–	?
CN(C)c1ccc(/C=C2/C(=O)Nc3ccccc32)cc1	–	16µM	–	–	–	?
Cc1nnc(SCC(=O)c2c(N)n(C)c(=O)n(C)c2=O)[nH]c1=O	–	–	–	–	–	–
Cc1ccc(S(=O)(=O)N[C@H]2COC(=O)[C@@H](Cc3ccccc3)NC(=O)[C@@H](C)COC(=O)C/C=C\[C@@H]2C)cc1	·	–[11.5 µM]	–[9.22 µM]	–[11.4 µM]	·	–[11.4 µM]
CN1CCCC2(CCN(C(=O)c3cccn3C)CC2)C1	–	–	–	?	–[9.22 µM]	?
Cc1cc(C(=O)CSc2nnc(-c3ccco3)o2)c(C)n1-c1ccc2c(c1)OCCO2	–	–	–	16µM	–	?
CN(C)c1ccc(/C=c2\sc3n(c2=O)CCCN=3)cc1	–	–	–	–	–	–
COC(=O)[C@@]1(Cc2ccc(F)cc2)[C@H]2c3cc(C(=O)N4CCCC4)n(Cc4ccc(S(C)(=O)=O)cc4)c3C[C@H]2CN1C(=O)c1ccccc1	·	–	–	15.8µM	·	?
CN(C)Cc1ccccc1-c1nc(NCc2cccs2)c2ccccc2n1	–	–	–	?	–[9.22 µM]	?
Cc1c(O)ccc2c3c(c(=O)oc12)CCC(C)C3 (stereo not given)	–	–	–	–	–	–
O=C1[C@@H]2[C@@H]3C=C[C@H]([C@@H]2C(=O)N1CN1CCSCC1)[C@@H]1[C@@H]2C(=O)N(CN4CCSCC4)C(=O)[C@@H]2[C@H]31	–[9.17 µM]	–[11.5 µM]	–[9.22 µM]	–[11.4 µM]	–[9.22 µM]	–[11.4 µM]
COCCNc1ccnc(-c2ccccc2C(F)(F)F)n1	–	–	–	–	–[9.22 µM]	–
SMILES	Ub-GFP proteasome	ERK AVP inh	HBB splice mod	HEK293 cAMP ctrl	Epigenetic mod	TSHR ag
c1ccc2nc(CC[C@@H]3CCCCN3)ccc2c1	–[9.17 µM]	–[11.5 µM]	–[9.22 µM]	–[11.4 µM]	–[9.22 µM]	–[11.4 µM]
C=CC[C@@H]1C=C[C@@H](O/N=C2/C[C@@H](O)[C@@H](O)[C@@H]3[C@@H]4C(=O)N(CC)C(=O)[C@H]4CC[C@@H]23)[C@@H](CO)O1	·	–[11.5 µM]	–[9.22 µM]	–[11.4 µM]	·	–[11.4 µM]
COc1ccc(CNc2cc(-c3ccccc3C)ncn2)c(OC)c1	–	13µM	–	16µM	–[9.22 µM]	?
COC(=O)c1ccc(C(NC(=O)OCc2ccccc2)/C(I)=C/[C@@H](C)C(=O)NCC2CC2)cc1 (stereo not given in full)	·	–	–	?	·	?
COc1ccccc1CNc1cc(-c2ccccc2OC)ncn1	–	7.9µM	–	16µM	–[9.22 µM]	?
COC(=O)[C@H](NC(=O)c1cc(-c2ccccc2)nc2ccccc12)c1ccccc1	–	–	·	13µM	–	?
CCOC(=O)c1ccc(N2C(=O)CC(SCC(N)C(=O)OCC)C2=O)cc1 (stereo not given)	–	–	–	3.2µM	–	?
O=C(CN1CCN(C2CCCCC2)CC1)Nc1ccccc1-c1ccccc1	–	–	–	16µM	–	?
Nc1nc(CSc2n[nH]c(-c3ccccc3)n2)nc(Nc2ccccc2)n1	–	25.1µM	–	–	–	–
O=C(CCC1N=C2c3ccccc3N=C(SCc3ccc(Cl)cc3)N2C1=O)NCc1ccco1 (stereo not given)	–	–	–	20µM	–	?
ClC/C=C/CCl	·	–	–	–	·	–
Cc1csc(NC(=O)c2sc3nc(-c4cccs4)ccc3c2N)n1	–	–	16µM	–	–	–
CC(=O)C1(O)C(C)CC2C3CCC4CC(O)CCC4(C)C3=CCC21C (stereo not given)	–	–	–	12.6µM	–	?
CC(=O)Oc1ccc(C(c2ccc(OC(C)=O)cc2)c2ccccn2)cc1	–	–	–	2.5µM	–	?
COc1ccccc1-c1nccc(N2CCN(C)CC2)n1	–	–	–	–	–[9.22 µM]	–
COc1ccc2[nH]cc(CCNc3ccnc(-c4cccc(NS(C)(=O)=O)c4)n3)c2c1	–	13µM	–	–	–[9.22 µM]	–
O=C(O[C@@H]1Cc2c(O)cc(O)cc2OC1c1ccc(O)c(O)c1)c1cc(O)c(O)c(O)c1 (stereo not given in full)	·	–	·	·	·	·
Cc1onc(-c2ccccc2Cl)c1C(=O)NC1C(=O)N2C1SC(C)(C)C2C(=O)O (stereo not given)	·	–	·	·	·	·
CCc1ccccc1OC[C@@H](O)CN[C@H]1CCCc2ccccc21	–	–	·	40µM	–	?
CC(C)(C)n1ncc2c(=O)n(Cc3ccc(Cl)cc3Cl)cnc21	–	?	–	?	–	?
CNC(=O)[C@H]1O[C@H](n2cnc3c(NCc4cccc(I)c4)ncnc32)[C@@H](O)[C@@H]1O	–	?	·	–	–	–
CC(=O)c1ccc(-n2nnnc2SCC(=O)N2CCc3ccccc3C2)cc1	–	–	·	–	–	–
COC(=O)[C@@H]1C[C@@]2(O)[C@@H](O)[C@@H](O)[C@@H](O)C[C@H]2N1CC(c1ccccc1)c1ccccc1	·	–	·	·	·	·
COCCN=C1OC(=O)N2C(=O)C3=C4C(C[C@H]5C(=O)N(c6ccccc6)C(=O)[C@H]5[C@H]4[C@@]12Cc1ccccc1)[C@H]1C(=O)N(c2ccccc2)C(=O)[C@H]1[C@H]3C (stereo not given in full)	·	–	·	·	·	·
CC1CCN(C(=O)C2Cc3ccccc3CN2S(=O)(=O)c2ccc(F)cc2)CC1 (stereo not given)	–	–	–	20µM	–	?
COc1ccccc1CNc1nc(-c2ccccc2OC)nc2ccccc12	–	–	–	–	–[9.22 µM]	31.6µM
COC(=O)[C@@]1(Cc2ccc(F)cc2)[C@H]2c3cc(C(=O)N4CCCC4)n(CC4CC4)c3C[C@H]2CN1C(=O)c1ccccc1	·	–	–	3.98µM	·	?
